Source: PubChem BioAssay AID1259399 (Fisher Drug Discovery Resource Center, 2018)
Screen size: about 160,000 compounds; about 240 (0.15%) were called active. No stated cut-off is given here; in the data, active means inhibition above about 40%; inactive means the rest. What follows is part of a selection rich in actives, with near analogues and random picks from the rest.

Target: Cyclic GMP-AMP synthase (Mus musculus) (UniProt Q8C6L5)
Test: inhibition of Mus musculus cGAS, primary biochemical chemiluminescence screen (AID 1259399);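 further: 0% = negative control wells and 100% = reference inhibitor with no enzyme activity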
Settings: recombinant cGAS, Kinase-Glo ATP depletion luminescence; at 12.5 µM; stronger effect = higher value

Cyclic GMP-AMP synthase (Mus musculus), sequence (Q8C6L5 whole entry, looked up): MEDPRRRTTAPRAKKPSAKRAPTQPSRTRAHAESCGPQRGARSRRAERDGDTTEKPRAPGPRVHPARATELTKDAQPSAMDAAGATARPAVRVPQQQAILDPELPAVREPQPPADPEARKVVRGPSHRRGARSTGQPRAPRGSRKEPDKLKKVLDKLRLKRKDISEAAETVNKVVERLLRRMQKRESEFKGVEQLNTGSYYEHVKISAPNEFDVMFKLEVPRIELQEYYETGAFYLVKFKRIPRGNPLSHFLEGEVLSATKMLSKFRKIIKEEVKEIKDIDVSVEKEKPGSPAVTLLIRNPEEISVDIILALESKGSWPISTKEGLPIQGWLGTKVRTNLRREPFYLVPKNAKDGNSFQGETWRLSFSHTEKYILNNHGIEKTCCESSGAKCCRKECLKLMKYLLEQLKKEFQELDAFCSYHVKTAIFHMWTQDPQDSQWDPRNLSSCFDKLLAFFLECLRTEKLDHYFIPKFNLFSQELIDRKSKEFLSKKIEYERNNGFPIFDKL

| SMILES | inhibition |
| --- | --- |
| c1cc(C2CCN(C3CCC4(CCNCC4)CC3)CC2)ccn1 | -9.51% (inactive) |
| CCOC(=O)c1c(NC(=O)c2cccc3c2-c2ccccc2C3=O)c(-c2ccc(OC)c(OC)c2)cn1Cc1ccccc1 | -5.46% (inactive) |
| COc1ccccc1C(=O)N1CCN(c2cccc(Cl)c2C)C(=O)C1C (stereo not given) | 51.1% (active) |
| CCn1nccc1NC(=O)C1(C)CCN1C(=O)c1sccc1C (stereo not given) | -3.99% (inactive) |
| CCc1nc2c(OCCOc3ccc(F)cc3)cccn2c1N(C)C(C)=O | -2.77% (inactive) |
| Cc1ccc(C)c(CN2CCN(c3nc4c(c(=O)[nH]c(=O)n4C)n3CCC(C)C)CC2)c1 | -1.17% (inactive) |
| C/C(=N/OC(=O)C1CC1(c1ccccc1)c1ccccc1)c1ccccc1 (stereo not given) | -5.77% (inactive) |
| COCCCN(CC(=O)N1CCc2sccc2C1c1ccc(C)cc1)C(=O)c1ccc(C)c([N+](=O)[O-])c1 (stereo not given) | -4.86% (inactive) |
| COc1ccccc1C(=O)N1CCN(CC(OCc2c(F)cccc2F)c2ccc(Cl)cc2)CC1 (stereo not given) | -2.63% (inactive) |
| CC(C)(C)c1ccc(C2SCC(=O)N2CCC(=O)O)cc1 (stereo not given) | -3.76% (inactive) |
| CCc1nc2c(OCCOc3ccccc3)cccn2c1N(C)C(=O)c1ccccc1F | -3.16% (inactive) |
| O=C1c2ccccc2C(=O)c2cc(Sc3ccccc3)ccc21 | -6.93% (inactive) |
| CCOc1ccc(/C=C2/SC(=S)N(CC(=O)O)C2=O)cc1 | -7.17% (inactive) |
| Cc1cc2c(o1)CC(C)(C)CC2NS(=O)(=O)CCc1ccccc1 (stereo not given) | -12.8% (inactive) |
| N#Cc1ccc(-c2ccccc2)nc1SC(C(=O)O)c1ccccc1 (stereo not given) | -4.77% (inactive) |
| Brc1ccc(N=c2oc3ccccc3cc2-c2nc3ccccc3[nH]2)cc1 | -0.816% (inactive) |
| COCc1nnc2sc(Cc3ccc4c(c3)CCCC4)nn12 | 79.1% (active) |
| CC(O)CNC(c1nc(-c2ccc(Br)cc2)no1)C(C)C (stereo not given) | -3.51% (inactive) |
| O=C(Cc1ccc2c(c1)CCC2)Nc1nn2cnnc2s1 | -17.7% (inactive) |
| CCOc1ccc(S(=O)(=O)Nc2ccc3oc(-c4ccccc4)cc3c2)cc1 | -4.93% (inactive) |
| Cc1ccccc1Cc1nc2c(c(=O)[nH]1)CN(C(=O)Cc1ccc(F)cc1)CC2 | -2.79% (inactive) |
| CCn1c(=NC(=O)Cc2ccc(C)c(C)c2)sc2cc3c(cc21)OCCO3 | -9.59% (inactive) |
| CCOCCCn1c(SCc2cc(F)ccc2C)nc2cc(S(=O)(=O)N3CCCC(C)C3)ccc21 (stereo not given) | -6.92% (inactive) |
| CCCC1(C2CCN(C(=O)[C@H]3C[C@@H]4C=C[C@H]3C4)CC2)NC(=O)N(CCc2cccs2)C1=O (stereo not given in full) | -8.91% (inactive) |
| CN(C)c1ccc(/C=C/C=C2/SC(N)=NC2=O)cc1 | -4.74% (inactive) |
